Bioassay records as filed in PubChem BioAssay.
In the library only some 19% were active in any assay of this set; here they are far more common.
TDP1 cell CPT = DT40-hTDP1 cell growth loss with CPT; chicken DT40 Tdp1-/-;hTDP1 cells + 20 nM CPT, ATP luminescence, 48 h; Potency, µM (highest dose often 46.2 µM), without a hit: at the top dose activity change, negative = growth inhibition, hits mostly inhibitors; actives 12% (n = 420,000); also: nearly all actives have a fitted effect of over 55% in size
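Cell growth measured by CellTiter-Glo luminescence after a minimum 48 h, 37 C compound exposure with 20 nM CPT in Tdp1-knockout DT40 cells stably expressing hTDP1, seeded 400/well; qHTS titration format.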
RORgamma inh = inhibitors of mouse ROR gamma transcriptional activity; P51450; Drosophila S2 Gal4-RORgamma UAS-luciferase reporter, 20 h; Potency, µM (series often up to 53.6 µM), without a hit: top-dose activity change, negative = inhibition, hits mostly inhibitors; actives 5.4% (n = 310,000); also: nearly all actives have a fitted effect of over 60% in size
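In this cell-based reporter format, copper sulfate (700 uM final) drives Gal4–ROR gamma fusion expression from a metallothionein promoter in Drosophila Schneider cells; compounds preincubated 1 hr, reporter read after 20 hr at ambient temperature.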
VP16 counter = Gal4-VP16 reporter inhibition counter-screen; AID 2546; Potency, µM (titrated, usually from 53.6 µM), without a hit: at the highest dose activity, negative = inhibition, usual class: inhibitors; Drosophila S2 Gal4-VP16 UAS-luciferase, luminescence, 20 h; actives 3.5% (n = 310,000);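 also: Gal4-VP16 expression switched on by copper sulfate through the metallothionein promoter; nearly all actives have a fitted effect of over 50% in size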
TDP1 cell noCPT = qHTS for Inhibitors of human tyrosyl-DNA phosphodiesterase 1 (TDP1): qHTS in cells in absence of CPT; AID 686978, 2013; Potency, µM (series often up to 46.2 µM), for the others: at the highest dose activity change, negative = growth inhibition, hits mostly inhibitors; actives 15% (n = 420,000); DT40 Tdp1-/- hTDP1 cells, no CPT, ATP luminescence, 48 h; also: nearly all actives have a fitted effect of over 55% in size
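Chicken DT40 Tdp1-/- cells stably complemented with human TDP1 were seeded at 400 cells/well with DMSO in place of 20 nM camptothecin. After compound pinning, cells grew at least 48 hr at 37 °C; viability read by CellTiter-Glo luminescence.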
TDP1 inh = TDP1 (human) enzyme inhibition. Q9NUW8. recombinant TDP1, AlphaScreen DNA substrate cleavage. Potency, µM (highest dose often 130 µM), inactives show at the top dose activity change, negative = inhibition, actives largely listed as inhibitors. actives 0.28% (n = 350,000). AID 485290; also: nearly all actives have a fitted effect of over 40% in size
Target sequence (Q9NUW8 whole entry, looked up): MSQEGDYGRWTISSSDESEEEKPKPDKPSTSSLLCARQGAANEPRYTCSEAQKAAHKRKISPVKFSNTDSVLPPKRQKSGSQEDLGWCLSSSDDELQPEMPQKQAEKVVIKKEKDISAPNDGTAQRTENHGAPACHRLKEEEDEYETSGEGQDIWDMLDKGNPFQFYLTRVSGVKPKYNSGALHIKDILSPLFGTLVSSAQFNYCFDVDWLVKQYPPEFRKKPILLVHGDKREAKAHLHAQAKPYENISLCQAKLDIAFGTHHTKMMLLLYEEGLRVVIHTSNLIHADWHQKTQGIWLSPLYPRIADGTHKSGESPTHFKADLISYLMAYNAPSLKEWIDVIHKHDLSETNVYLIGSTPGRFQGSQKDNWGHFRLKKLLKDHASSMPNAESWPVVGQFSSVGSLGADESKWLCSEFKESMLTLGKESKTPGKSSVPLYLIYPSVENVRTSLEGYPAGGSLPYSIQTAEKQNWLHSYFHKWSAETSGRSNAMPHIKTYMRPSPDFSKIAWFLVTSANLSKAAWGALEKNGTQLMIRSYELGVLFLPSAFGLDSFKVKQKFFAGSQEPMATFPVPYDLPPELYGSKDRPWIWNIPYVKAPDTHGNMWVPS
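AlphaScreen read-out: signal falls as enzyme removes the 3' tyrosine-FITC from a 5'-biotinylated DNA oligo (15 nM, 5 min, RT). Enzyme was E. coli-made recombinant Tdp1 at 1 nM, exposed to compound for 15 min beforehand; beads 10 ug/ml, 10 min.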
Starred values were filed as active, the others as inactive; ? = inconclusive; · = not tested or not shown; [ ] = another dose, or the depositor's remark. Calls follow the shape of the dose curve; as a rule, active = well fitted curve in the direction sought with a large enough effect; inconclusive = small, poorly fitted or top-dose-only effect, or another doubt; inactive = no such curve, though single readings can be large; an effect the other way counts as inactive or inconclusive. % is scaled to controls: 0 for no effect and ±100 for the full control effect; potency is read from the fitted curve at half-maximal effect.

SMILES	TDP1 cell CPT	RORgamma inh	VP16 counter	TDP1 cell noCPT	TDP1 inh
CCc1ccc(S(=O)(=O)Nc2ccc3c(c2)sc(=O)n3C)cc1	21µM*	·	·	15µM*	7%
COc1ccc(NC(=O)c2oc3ccccc3c2NC(=O)Cc2ccc(F)cc2)c(OC)c1	12µM*	·	·	8.2µM*	4%
COc1ccc(-c2c(-c3ccccc3)c(C(=O)C(=O)NCCCN(C)C)n3ccc4cc(OC)c(OC)cc4c23)cc1OC	3.3µM*	?	?	18µM*	·
CCCCN(C(=O)c1sc2nc3n(c(=O)c2c1C)CCC3)c1c(N)n(CC(C)C)c(=O)[nH]c1=O	9%	·	·	7%	-1%[0.505 µM]
Cn1c(=O)n(C)c2cc(NC(=O)COc3ccccc3)ccc21	?	·	·	?	2%
Nc1nc(SC2c3cccc4cccc(c34)C2NS(=O)(=O)c2ccccc2)n[nH]1 (stereo not given)	9%	-22%[10 µM]	-6%	?	1%
CCc1ccc(N2CCn3c2nc2c3c(=O)n(Cc3ccc(F)cc3)c(=O)n2C)cc1	2%	·	·	-10%	-3%
Cc1ccc(NC(=O)CC(=O)c2ccccc2)cc1C	?	8%	?	?	-1%
Cn1cc(S(=O)(=O)N2CCC3(CC2)OCCO3)c(=O)n(C)c1=O	7%	14%	-18%	6%	·
O=C(COC(=O)c1ccc(-c2ccccc2)cc1)Nc1ccccc1-c1ccccc1	?	31%	?	10µM*	3%
O=C(CSc1nc2ccccc2c(=O)n1CC1CCCO1)NCc1ccccc1 (stereo not given)	-24%	21%	-7%	-28%	7%[0.0935 µM]
COc1cc(/C=N/n2c(C3CCCCC3)n[nH]c2=S)ccc1O	-6%	-66%	-22%	-24%	·
CCOc1ccc(CCNC(=O)CCS(=O)(=O)c2ccc(Cl)cc2)cc1OCC	-4%	-2%	-5%	3%	1%
Cc1cc2c3c(c1)C1(C(=O)N3C(C)(C)CC2C)C(C#N)=C(N)Oc2cc(O)ccc21 (stereo not given)	-13%	-16%	-8%	25µM*	7%
Cc1c(C(=O)N/N=C/C(C)C)[nH]c2ccc([N+](=O)[O-])cc12	5%	?	?	?	5%
CC(=O)Nc1cc(-c2ccc(C(=O)N3CCOCC3)cc2)cn2c(-c3cccc(C(C)=O)c3)cnc12	?	·	·	15µM*	·
COc1ccc2c(c1)CCc1c(C(=O)NCCc3ccc(OC)c(OC)c3)noc1-2	?	-12%	-2%[0.365 µM]	13µM*	0%
CCCNC(=O)c1c(N)n(-c2ccc3c(c2)OCO3)c2nc3ccccc3nc12	8.2µM*	5%	3%	15µM*	-4%
CCOC(=O)c1ccc(NC(=S)N2CCN(CCN=CC3=C(O)CC(C)(C)CC3=O)CC2)cc1	13%	13µM*	?	13%	3%
COc1ccc(Cl)cc1NC(=O)CN(C)C(=O)c1ccc2c(c1)CC(c1ccccc1)OC2=O (stereo not given)	15µM*	·	·	16µM*	0%
Cc1cccc(N2CCN(C(=O)c3ccc4c(c3)OCCO4)CC2C)c1 (stereo not given)	30%	30%	-18%	-2%	3%
C/C(=N\NC(=O)C(O)(c1ccccc1)c1ccccc1)c1ccc(NC(=O)CCCC(=O)O)cc1	-5%	-21%	-4%	26%	3%[56.1 µM]
COc1ccc(NC(=S)Nc2ccc(F)cc2)cc1	?	?	?	26µM*	1%
COc1ccc(NS(=O)(=O)c2ccc(C)c(C(=O)N3CCN(Cc4cc(OC)ccc4OC)CC3)c2)cc1	21µM*	·	·	23µM*	·
CCOC(=O)c1c(-c2ccccc2)csc1NC(=O)CSc1nnnn1C	18µM*	0%	-9%	?	0%
CCCCN(C)CCCNC(=O)c1ccc2nc(N3CCCCC3)sc2c1	23µM*	·	·	?	-1%
Cc1cc(C)nc(NS(=O)(=O)c2ccc(NC(=O)NC3CCCCC3)cc2)n1	6%	6%	1%	2%	2%
CCC(=O)Nc1cnc(NC(=O)c2cccc(F)c2)cc1C	0%	?	?	-20%	-2%
O=C(c1ccc2c(c1)CCN2S(=O)(=O)c1ccccc1)N1CCN(c2cccc(Cl)c2)CC1	?	·	·	?	-2%
Cc1nc(C)c(C(=O)OC(C)C(=O)Nc2ccc(F)cc2)s1 (stereo not given)	?	·	·	?	-3%[56.1 µM]
